Laboratory results taken from PubChem BioAssay (EPA / NIEHS).
Values joined by “and” are separate entries in the source; they are usually repeats but may differ in a detail not shown here. Equal values may be shown once. Active and inactive are the calls of the source. How the source made its calls: active means hit-call score of the fitted dose curve at least 0.9, where 1 is the maximum; inactive means score below 0.9.

test: CCTE_Shafer_MEA_dev_spike_duration_mean: CCTE's Neural Network Formation Assay for Mean Spike Duration, Shafer Lab (AID 2284051);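 on AC50: potency for a decrease in mean network spike duration versus DMSO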
Description: CCTE_Shafer_MEA_dev assay is conducted using Axion Biosystems 48 well microelectrode array (MEA) plates and Maestro recording system. Each well of the MEA plate contains a grid of 16 microelectrodes embedded in the culture surface. Electrically active cells, such as neurons, can be cultured over the electrodes, and electrical activity in these cells can be recorded extracellularly. The spontaneous firing of neurons is captured from each electrode on a microsecond timescale providing both temporally and spatially precise data. […] The CCTE_Shafer_MEA_dev assay uses primary cultures of rat cortical neurons. Recordings are made on days post-plating 5, 7, 9 and 12. As these cultures mature over time, neural networks develop functional activity and form cohesive networks in which electrical activity can be highly coordinated. CCTE_Shafer_MEA_dev_spike_duration_mean is 1 of 19 assay components of the CCTE_Shafer_MEA_dev assay. It measures the average duration of network spikes (temporally-clustered groups of action potential firing across multiple electrodes) during a recording in a microelectrode array (MEA) using Axion Biosystems Maestro 768 channel amplifier with the AxIS adaptive spike detector. To collapse across multiple recordings made on days post-plating 5, 7, 9 and 12, the trapezoidal area-under-the-curve of the component is calculated.Data from the assay component CCTE_Shafer_MEA_dev_spike_duration_mean was analyzed into 1 assay endpoint. This assay endpoint, CCTE_Shafer_MEA_dev_spike_duration_mean, was analyzed in the negative analysis fitting direction relative to DMSO as the negative control and baseline of activity. Using a type of functional reporter, gain or loss-of-signal activity can be used to understand electrical activity.
On the day prior to culture, each well was coated thoroughly with 150 uL of 0.05% polyethyleneimine (PEI, Sigma Cat P3143) in 50 mM HEPES (Sigma Cat H7523) at a pH of 8. The plate was incubated at 37C for one hour. PEI was rinsed out with 500 uL of sterile water three times. Plates were stored at 4C until the day of culture. This culture was plated at a seeding density of 1.5 x 10^5 cells/well on a 48-well MEA plate, prepared as described above. Cells were administered via a 25 uL media/laminin ([…]; Sigma Cat L2020-1MG) drop directly onto the microelectrode array, as adding the cells with the laminin results in better attachment than pre-coating with laminin. After 2 hours, an additional 475 uL of cortical media was added and the cells returned to the incubator. Exposure starts at day 0 of plating and is continued over twelve days of network development until the experiment is terminated. Cells are fed with fresh medium on DIV 5 and 9, following the recordings on those days. The entire volume of media in the well is exchanged and any vehicle or compound treatment is renewed. Complete details are found in OP-NHEERL/ISTD/SBB/TJS/2015-03-r0 (available on request, email shafer.tim@epa.gov). Measurement of the electrical activity is non-invasive, and recordings can be made from the same plate over multiple different days of the culture. In cortical neurons, this allows for the measurement of extracellular action potentials over the period during which networks form in the MEA plate.

Compound | AC50 | outcome
ClC1=C(Cl)C2(Cl)C3C(Cl)C=CC3C1(Cl)C2(Cl)Cl (stereo not given) | 4.2 µM (active) | –
COP(=S)(OC)SCN1C(=O)c2ccccc2C1=O | 36.7 µM (active) and 23.6 µM (active) | –
ClC1=C(Cl)[C@]2(Cl)[C@H]3[C@H]([C@@H]4C=C[C@H]3C4)[C@@]1(Cl)C2(Cl)Cl | 5.79 µM (active) | –
O=P(OCCCl)(OCCCl)OCCCl | – | inactive
CC(C)COC(=O)c1ccccc1C(=O)OCC(C)C | 13.7 µM (active) | –
OCCOCCO | – | inactive
Clc1ccc(C(c2ccc(Cl)cc2)C(Cl)(Cl)Cl)cc1 | 2.62 µM (active) and 8.54 µM (active) | –
[O-][Cl+]O | – | inactive
CC(C)(O)c1cnn2c(-c3ccc(F)c(-c4c(F)cccc4C#N)c3)cnc2n1 | 1.98 µM (active) | –
Clc1ccc(C(c2ccc(Cl)cc2)C(Cl)Cl)cc1 | 3.39 µM (active) | –
C1=Cc2cccc3cccc1c23 | – | inactive
Nc1cc(Cl)cc(C(=O)O)c1Cl | – | inactive
CNC(=O)Oc1cccc2c1OC(C)(C)C2 | 10 µM (active) and 49.6 µM (active) | –
CCCCOC(=O)c1ccccc1C(=O)OCc1ccccc1 | 13.6 µM (active) | –
CC(C)(C)C(O)(CCc1ccc(Cl)cc1)Cn1cncn1 (stereo not given) | 15 µM (active) | –
CN(C)[C@@H]1C(=O)C(C(N)=O)=C(O)[C@@]2(O)C(=O)C3=C(O)c4c(O)cccc4[C@@](C)(O)[C@H]3C[C@@H]12 | – | inactive
CCC[CH2][Sn]([Cl])([CH2]CCC)[CH2]CCC | 0.0303 µM (active) | –
CCNS(=O)(=O)C(F)(F)C(F)(F)C(F)(F)C(F)(F)C(F)(F)C(F)(F)C(F)(F)C(F)(F)F | 15 µM (active) and 4.81 µM (active) | –
COC(=O)Nc1nc2ccccc2[nH]1 | 12.5 µM (active) | –
[Cl-].[Cl-].[Hg+2] | 0.64 µM (active) | –
